According to publication PMC5540273 (PLoS ONE, 2017):

Each compound was assayed on ROCK1. Details: concentration: 1 μM,replicates: in singlicate; n = 1.
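Also: KINOMEscan kinase panel screen.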

Structure (SMILES)	%Inh [%]
O=C(Nc1ccccc1)c1cccc(Oc2ccc3nccn3n2)c1	34
Cc1ccc(CC(=O)N2CCc3cc(-c4cn(C)c5ncnc(N)c45)ccc32)cc1 [GSK2634758]	0
COC(=O)c1cccc(NC(=O)NC2CCN(c3ccnc(NCc4ccc(F)cc4)n3)CC2)c1 [GSK1379860]	25
Cc1n[nH]c2cc(Nc3ccnc(Nc4cccc(CN5CCOCC5)c4)n3)ccc12 [GW682569]	27
CCN1CCN(CCCC(=O)Nc2n[nH]c3nc(-c4ccc(O)cc4)c(Br)cc23)CC1 [SB-731579]	10
COc1ccc(Nc2nccc(N3CCC(NC(=O)c4cccc(C#N)c4)C3)n2)cc1 (stereo not shown) [GSK1379730]	25
C[C@@H](Oc1cc(-n2cnc3cc(-c4ccncc4)ccc32)sc1C(N)=O)c1ccccc1Cl [GSK479719]	3
Cc1nnc(-c2ccc3occ(-c4ccc(S(C)=O)cc4)c3n2)o1 (stereo not shown)	0
Cn1cc(-c2cccc3c(N)c(C(N)=O)nnc23)cn1	11
Cl.Nc1n[nH]c2cc(-c3ccccn3)ccc12 [GSK2189892]	0
COc1cccc(CNC(=O)NC2CCN(c3ccnc(Nc4cc(OC)c(OC)c(OC)c4)n3)C2)c1 (stereo not shown) [GSK1379765]	67
Cc1ccc(C(=O)Nc2ccc(Oc3ccc4nc(NC(=O)C5CC5)cn4c3)c(F)c2)c(=O)n1-c1ccccc1	0
Cc1cccc2c(-c3ccncc3)c(-c3ccc(F)cc3)nn12.Cl [GW461487]	18
